# Measured values reported in PubChem BioAssay (NCI).
# Where “and” joins values, the source holds several entries; their conditions need not be identical. Identical values can stand only once. About 83,000 compounds went through this panel and 20% of them were active in at least one assay; those are over-represented in the sample as a whole.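 Testing used 96-well plates and a 48-hour single-concentration exposure. Example: -40 means 40% of the starting cells died.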 Calls of active or inactive are those of the source. How the source made its calls: active means growth percent below 10; inactive means the rest.
# Columns and labels:
# Experiment in all cases: NCI-60 one-dose screen, 48 h (100 = growth as untreated, 0 = no growth, -100 = all killed)
# [1] = system: HCT-15 colon; details: 10 µM unless noted
# [2] = system: HT29 colon; details: 10 µM unless noted
# [3] = system: SNB-75 CNS; details: 10 µM unless noted
# [4] = system: SNB-19 CNS; details: 10 µM unless noted
# [5] = system: U251 CNS; details: 10 µM unless noted
# [6] = system: PC-3 prostate; details: 10 µM unless noted
# [7] = system: SK-MEL-5 melanoma; details: 10 µM unless noted
# [8] = system: UACC-62 melanoma
# [9] = system: LOX IMVI melanoma; details: 10 µM unless noted
# [10] = system: SK-MEL-2 melanoma; details: 10 µM unless noted
# [11] = system: EKVX NSCLC; details: 10 µM unless noted
# [12] = system: SN12C renal; details: 10 µM unless noted
# [13] = system: UO-31 renal; details: 10 µM unless noted
# [14] = system: ACHN renal; details: 10 µM unless noted
# [15] = system: CAKI-1 renal; details: 10 µM unless noted
# [16] = system: A498 renal; details: 10 µM unless noted
# [17] = system: CCRF-CEM leukemia; details: 10 µM unless noted
# [18] = system: MOLT-4 leukemia; details: 10 µM unless noted
# [19] = system: SK-MEL-28 melanoma; details: 10 µM unless noted
# [20] = system: TK-10 renal; details: 10 µM unless noted
compound,measurement,setting,value
Nc1nc(=S)c2[nH]cnc2[nH]1,growth,[1],13% (inactive) and 12.5% (inactive)
same,growth,[2],9.45% (active) and 8.24% (active)
same,growth,[3],29.1% (inactive) and 26.5% (inactive)
same,growth,[4],98.2% (inactive) and 102% (inactive)
same,growth,[5],47.2% (inactive) and 51% (inactive)
same,growth,[6],33.2% (inactive) and 32.1% (inactive)
same,growth,[7],-2% (active) and -29% (active)
same,growth,[8]; 10 µM,-21.9% (active)
same,growth,[8]; 250 µM,-67.7% (active) and -100% (active)
same,growth,[9],8.31% (active) and 5.43% (active)
same,growth,[10],29.7% (inactive) and 42.5% (inactive)
same,growth,[11],44.6% (inactive) and 36.6% (inactive)
same,growth,[12],29.5% (inactive) and 29.9% (inactive)
same,growth,[13],16.4% (inactive) and 28.5% (inactive)
same,growth,[14],18.7% (inactive) and 20.5% (inactive)
same,growth,[15],4.02% (active) and 14.2% (inactive)
same,growth,[16],32% (inactive)
same,growth,[17],7.32% (active) and 0.0411% (active)
same,growth,[18],10.1% (inactive) and 0.426% (active)
CN(C)c1ccc(C(=N)c2ccc(N(C)C)cc2)cc1,growth,[1],23.5% (inactive) and 20.9% (inactive)
same,growth,[2],2.09% (active) and 4.13% (active)
same,growth,[3],-30.8% (active) and 8.36% (active)
same,growth,[4],41.1% (inactive) and 38.3% (inactive)
same,growth,[5],16.6% (inactive) and 17.1% (inactive)
same,growth,[6],66% (inactive) and 47.3% (inactive)
same,growth,[7],7.19% (active) and 22.7% (inactive)
same,growth,[8]; 10 µM unless noted,31.4% (inactive) and 31.8% (inactive)
same,growth,[9],28.9% (inactive) and 33.9% (inactive)
same,growth,[19],44% (inactive) and 36% (inactive)
same,growth,[10],22.1% (inactive) and 3.75% (active)
same,growth,[11],58% (inactive) and 48.4% (inactive)
same,growth,[12],40.8% (inactive) and 42.4% (inactive)
same,growth,[13],50.1% (inactive) and 37.5% (inactive)
same,growth,[20],37% (inactive) and 67% (inactive)
same,growth,[14],50.9% (inactive) and 49.9% (inactive)
same,growth,[15],30.8% (inactive) and 19% (inactive)
same,growth,[16],15.2% (inactive) and -1.88% (active)
same,growth,[17],33.5% (inactive)
same,growth,[18],29.2% (inactive) and 16.8% (inactive)
Cc1cccc(Cl)c1N,growth,[1],109% (inactive)
same,growth,[2],109% (inactive)
same,growth,[3],100% (inactive)
same,growth,[4],108% (inactive)
same,growth,[5],108% (inactive)
same,growth,[6],95.5% (inactive)
same,growth,[7],110% (inactive)
same,growth,[8]; 10 µM unless noted,103% (inactive)
same,growth,[9],98.6% (inactive)
same,growth,[19],106% (inactive)
same,growth,[10],121% (inactive)
same,growth,[11],122% (inactive)
same,growth,[12],112% (inactive)
same,growth,[13],103% (inactive)
same,growth,[20],111% (inactive)
same,growth,[14],108% (inactive)
same,growth,[15],92.8% (inactive)
same,growth,[16],107% (inactive)
same,growth,[17],128% (inactive)
same,growth,[18],100% (inactive)
Nc1[nH][nH]c(=O)c1N=Nc1ccccc1,growth,[1],96.3% (inactive) and 106% (inactive)
same,growth,[2],107% (inactive) and 88.8% (inactive)
same,growth,[3],79.3% (inactive) and 111% (inactive)
same,growth,[4],99.5% (inactive) and 112% (inactive)
same,growth,[5],109% (inactive) and 105% (inactive)
same,growth,[6],99% (inactive) and 101% (inactive)
same,growth,[7],104% (inactive) and 99.5% (inactive)
same,growth,[8]; 10 µM unless noted,96.3% (inactive) and 109% (inactive)
same,growth,[9],105% (inactive) and 100% (inactive)
same,growth,[19],111% (inactive) and 118% (inactive)
same,growth,[10],122% (inactive) and 100% (inactive)
same,growth,[11],85.3% (inactive) and 91.3% (inactive)
same,growth,[12],97.6% (inactive) and 106% (inactive)
same,growth,[13],82.7% (inactive) and 85.1% (inactive)
same,growth,[20],112% (inactive) and 109% (inactive)
same,growth,[14],91.2% (inactive) and 104% (inactive)
same,growth,[15],104% (inactive)
same,growth,[16],86.8% (inactive) and 86.2% (inactive)
same,growth,[17],108% (inactive)
same,growth,[18],121% (inactive) and 100% (inactive)
Cc1nc(Nc2ccc(Cl)cc2)c2cnn(-c3ccccc3)c2n1,growth,[1],94.8% (inactive)
same,growth,[2],97.2% (inactive)
same,growth,[3],86.6% (inactive)
same,growth,[4],102% (inactive)
same,growth,[5],98.8% (inactive)
same,growth,[6],99.6% (inactive)
same,growth,[7],94.4% (inactive)
same,growth,[8]; 10 µM unless noted,100% (inactive)
same,growth,[9],97.9% (inactive)
same,growth,[19],102% (inactive)
same,growth,[10],100% (inactive)
same,growth,[11],91.3% (inactive)
same,growth,[12],102% (inactive)
same,growth,[13],94.6% (inactive)
same,growth,[20],95.4% (inactive)
same,growth,[14],105% (inactive)
same,growth,[15],96.3% (inactive)
same,growth,[16],83.5% (inactive)
same,growth,[17],26.1% (inactive)
same,growth,[18],106% (inactive)
CC(CN(C)C)CN1c2ccccc2Sc2ccccc21 (centres undefined),growth,[1],84.8% (inactive) and 89.2% (inactive) and 84.7% (inactive)
same,growth,[2],56.1% (inactive) and 71.1% (inactive) and 67.4% (inactive)
same,growth,[3],64.2% (inactive) and 60.6% (inactive) and 43.4% (inactive)
same,growth,[4],94.6% (inactive) and 80.4% (inactive) and 91.2% (inactive)
same,growth,[5],73.4% (inactive) and 87.5% (inactive) and 76.9% (inactive)
same,growth,[6],63.7% (inactive) and -49.1% (active) and 52.7% (inactive)
same,growth,[7],87.1% (inactive) and 74% (inactive) and 89.3% (inactive)
same,growth,[8]; 10 µM unless noted,92.8% (inactive) and 65.9% (inactive)
same,growth,[9],80.6% (inactive) and 83.5% (inactive) and 73.2% (inactive)
same,growth,[19],87.6% (inactive) and 113% (inactive) and 68.2% (inactive)
same,growth,[10],91.3% (inactive) and 103% (inactive)
same,growth,[11],83% (inactive) and 104% (inactive) and 73.8% (inactive)
same,growth,[12],65% (inactive) and 85.2% (inactive) and 80.5% (inactive)
same,growth,[13],51.7% (inactive) and 77.9% (inactive) and 71.7% (inactive)
same,growth,[20],82.6% (inactive) and 76.6% (inactive) and 81.6% (inactive)
same,growth,[14],76.1% (inactive) and 92.2% (inactive) and 85.9% (inactive)
same,growth,[15],62.3% (inactive) and 69.6% (inactive)
same,growth,[16],108% (inactive) and 95% (inactive) and 82.6% (inactive)
same,growth,[17],82.1% (inactive) and 85.3% (inactive) and 77.6% (inactive)
same,growth,[18],75.7% (inactive) and 100% (inactive) and 76.7% (inactive)
